This passage reports outcome and AC50 results from PubChem BioAssay (EPA / NIEHS).

Active and inactive are the calls of the source. The calls were made as follows: active = hit-call score of the fitted dose curve at least 0.9, where 1 is the maximum; inactive = score below 0.9.

The nature of assay [1]: APR_HepG2_CellCycleArrest_1hr: Apredica 1-hour HepG2 Assay for Cell Cycle Arrest (AID 2282666). The settings on record: high-content imaging, actives raise or lower the signal. In outline:
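HepG2 cells exposed for 1 h to 0.39–200 uM compound (0.5% DMSO). Fixed, Hoechst-stained nuclei imaged by ArrayScan; DNA content quantified by Cell Cycle analysis; bidirectional fit against DMSO.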

Assay [2] in a line: APR_HepG2_MicrotubuleCSK_1hr: Apredica 1-hour HepG2 Assay for Microtubule CSK Stabilty (AID 2282669). Particulars: HepG2 microtubule cytoskeleton imaging, actives raise or lower the signal. In short, it runs like this:
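HepG2 cells exposed 1 h to 0.39–200 uM compound (0.5% DMSO, duplicates), then formaldehyde-fixed, permeabilized and immunostained for alpha-tubulin with Hoechst nuclei. Imaged by ArrayScan high-content analysis; bidirectional fit versus DMSO.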

Assay [3] can be described thus: APR_HepG2_NuclearSize_1hr: Apredica 1-hour HepG2 Assay for Nuclear Size (AID 2282670). The settings on record: high-content imaging, actives raise or lower the signal. In short, it runs like this:
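HepG2 cells dosed 1 hr with 0.39–200 uM compound (0.5% DMSO), formaldehyde-fixed, Hoechst 33342-stained and imaged at 20x; nuclear diameter from nuclear stain, fitted bidirectionally against DMSO.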

Assay [4] is described as follows: APR_HepG2_MitoticArrest_1hr: Apredica 1-hour HepG2 Assay for Mitotic Arrest (AID 2282672). Particulars: high-content imaging, actives raise or lower the signal. In short, it runs like this: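 HepG2 cells exposed 1 hr to compounds at 0.39–200 uM (0.5% v/v DMSO final), then fixed in 3.7% formaldehyde and immunostained for phospho-histone H3 with Hoechst 33342. Mitotic arrest scored by automated fluorescence imaging, fitted bidirectionally versus DMSO.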

Assay [5] in a line: APR_HepG2_P-H2AX_1hr: Apredica 1-hour HepG2 Assay for H2AX Phosphorylation (AID 2282673). Particulars: high-content imaging, actives raise or lower the signal. In short, it runs like this:
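HepG2 dosed 1 hr at 0.39-200 uM (0.5% DMSO final), duplicate. Fixed in 3.7% formaldehyde, Triton permeabilized, immunostained for phospho-histone H2A.x (1:200) with Hoechst 33342; ArrayScan 20x imaging, bidirectional fit vs DMSO.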

A short description of assay [6]: APR_HepG2_MitoMass_1hr: Apredica 1-hour HepG2 Assay for Mitochondrial Mass (AID 2282674). The settings on record: high-content imaging, actives raise or lower the signal. In short, it runs like this:
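HepG2 cells dosed 1 hr with 0.39-200 uM compound (0.5% DMSO), duplicate wells. Mitochondria stained with 250 nM MitoTracker Red CMXRos for 30 min before formaldehyde fixation, imaged at 20x by ArrayScan; bidirectional fit versus DMSO.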

A short description of assay [7]: APR_HepG2_MitoMembPot_1hr: Apredica 1-hour HepG2 Assay for Mitochondrial Membrane Potential (AID 2282675). The settings on record: imaging, actives raise or lower the signal. In short, it runs like this:
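HepG2 cells dosed 1 hour with 0.39–200 uM compound in duplicate, 0.5% DMSO final. MitoTracker Red CMXRos (250 nM, 30 min) loaded before formaldehyde fixation; fluorescence quantified by high-content imaging, bidirectional fitting versus DMSO.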

A short description of assay [8]: APR_HepG2_CellCycleArrest_24hr: Apredica 24-hour HepG2 Assay for Cell Cycle Arrest (AID 2282905).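 Also: cell cycle arrest scored as ratio of 2N to 4N nuclear DNA content.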 The settings on record: imaging, actives raise or lower the signal. In short, it runs like this:
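Compounds at 0.39–200 uM (0.5% DMSO) for 24 h, then fixed and Hoechst 33342 stained. Cell-cycle analysis of nuclear DNA content by high-content imaging, fitted bidirectionally versus DMSO.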

A short description of assay [9]: APR_HepG2_CellLoss_1hr: Apredica 1-hour HepG2 Assay for Cell Loss (AID 2282668).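 Also: curves fitted both ways against DMSO so gain or loss of cells counts.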 The settings on record: high-content imaging. In short, it runs like this:
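HepG2 cells were treated for 1 h with compound at 0.39–200 uM, in duplicate, in 0.5% DMSO. After formaldehyde fixation, Hoechst 33342-stained nuclei were imaged on an ArrayScan to count cells. Data were fitted bidirectionally versus DMSO.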

A short description of assay [10]: APR_HepG2_p53Act_1hr: Apredica 1-hour HepG2 Assay for p53 Activation (AID 2282671). The settings on record: high-content imaging, actives raise or lower the signal. In outline:
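HepG2 cells treated 1 h with compound at 0.39–200 uM (10 concentrations, duplicate) in 0.5% DMSO. Formaldehyde-fixed, permeabilised cells immunostained for p53 with Hoechst 33342; high-content imaging, bidirectional fit versus DMSO.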

As to `CCOC(=O)COc1cc(-c2nn(C)c(OC(F)F)c2Cl)c(F)cc1Cl`, the compound was called inactive in assay [1], in assay [2], in assay [3], in assay [4], in assay [5] and in assay [6]. For the same compound, the compound was classed as inactive in assay [7] and in assay [8].

For the compound `CCCCOC(=O)[C@@H](C)Oc1ccc(Oc2ccc(C#N)cc2F)cc1`, the result in [1], in [9], in assay [2], in assay [4], in assay [5] and in assay [6] was inactive. Further, the outcome in [7] was inactive.

As for `C#CCC1=C(C)C(OC(=O)C2C(C=C(C)C)C2(C)C)CC1=O` (configuration not stated), the result in assay [9], in assay [2], in assay [3], in [10], in assay [4] and in [5] was inactive. Moreover, the call in [6] and in [7] was inactive.

As for `CC(C1CC1)C(O)(Cn1cncn1)c1ccc(Cl)cc1` (configuration not stated), the outcome in assay [1], in assay [2], in assay [4], in assay [5], in [6] and in assay [7] was inactive.

As usually defined, the AC50 is the midpoint of the concentration-response curve, whichever way the signal moves. Consider `COP(=O)(OC)C(O)C(Cl)(Cl)Cl` (configuration not stated), for which the compound was called inactive in assay [1], in assay [3], in assay [4], in assay [5], in assay [6] and in [7]. Also, the AC50 in assay [8] was 164 µM (active).

In the case of `CSc1nnc(C(C)(C)C)c(=O)n1N`, the compound was classed as inactive in assay [1], in [10], in assay [4], in assay [5], in assay [6] and in assay [7]. Moreover, the result in assay [8] was inactive.

As for `Nc1c(Cl)cc([N+](=O)[O-])cc1Cl`, the call in [1], in assay [2], in assay [4], in [5], in assay [6] and in [7] was inactive. For the same compound, the outcome in assay [8] was inactive.

In the case of `CCc1cccc(C)c1N(C(=O)CCl)C(C)COC` (configuration not stated), the call in assay [1], in assay [9], in [3], in [4], in assay [5] and in [6] was inactive. The compound was called inactive in assay [7] and in assay [8].

For the compound `CCCOCC(=Nc1ccc(Cl)cc1C(F)(F)F)n1ccnc1`, the result in assay [1], in assay [3], in [10], in assay [4], in [5] and in assay [6] was inactive. Moreover, the compound was classed as inactive in assay [7].

For `CC(Oc1cccc(Cl)c1)C(=O)O` (configuration not stated), the result in [1], in assay [9], in assay [2], in assay [4], in [5] and in assay [6] was inactive. Besides, the result in [7] was inactive.

For `CNC(=O)Oc1cccc2c1OC(C)(C)O2`, the outcome in assay [1], in [2], in [3], in assay [4], in assay [5] and in assay [6] was inactive. The call in assay [7] was inactive. Besides, in assay [8], the AC50 is 127 µM (active).

As for `O=[N+]([O-])c1cc(C(F)(F)F)c(Cl)c([N+](=O)[O-])c1Nc1ncc(C(F)(F)F)cc1Cl`, the result in assay [1], in assay [2], in [3] and in assay [4] was inactive. Moreover, the AC50 in assay [9] was 94.8 µM (active); in [5], 21.6 µM (active); in [6] it was 103 µM (active); in assay [7], 15 µM (active).

For `CCCSP(=O)(OCC)SCCC`, the outcome in assay [1], in assay [9], in [2], in assay [4], in assay [5] and in assay [6] was inactive. For the same compound, the compound was classed as inactive in assay [7] and in assay [8].

As for `CC(COc1ccc(Oc2ccccc2)cc1)Oc1ccccn1` (configuration not stated), the outcome in assay [9], in assay [2], in assay [3], in assay [10], in assay [4] and in [5] was inactive. In assay [6], the compound was classed as inactive. Further, the concentration at half-maximal activity (AC50) is 66.9 µM (active) in assay [7] and 77 µM (active) in assay [8].

For the compound `CC(=NC#N)N(C)Cc1ccc(Cl)nc1`, the call in assay [1], in assay [2], in assay [10], in assay [4], in assay [5] and in [6] was inactive. The compound was called inactive in assay [7].

As for `COc1ccc(C(=CC(=O)N2CCOCC2)c2ccc(Cl)cc2)cc1OC`, the call in [1], in assay [10], in [4], in assay [5], in [6] and in assay [7] was inactive.

`CCCOc1nn(C(=O)NS(=O)(=O)c2ccccc2C(=O)OC)c(=O)n1C`: the compound was called inactive in [1], in [2], in assay [3], in assay [10], in assay [4] and in assay [5]. For the same compound, the result in assay [6] and in assay [7] was inactive.

`CN1COCN(Cc2cnc(Cl)s2)C1=N[N+](=O)[O-]`: the compound was called inactive in [1], in assay [2], in assay [4], in assay [5], in assay [6] and in [7].

Regarding `CCC(=O)Nc1ccc(Cl)c(Cl)c1`, the outcome in [1], in assay [9], in assay [2], in assay [4], in [5] and in assay [6] was inactive. Besides, in assay [7], the outcome was inactive.

In the case of `N#CSCSC#N`, the call in assay [1], in [9], in assay [10], in [4], in assay [5] and in assay [6] was inactive. Also, in [7], the call was inactive.

With `CSC1=N[C@@](C)(c2ccccc2)C(=O)N1Nc1ccccc1`, the result in assay [1], in assay [9], in assay [10], in [4], in assay [5] and in assay [6] was inactive. Besides, the call in assay [7] and in assay [8] was inactive.

Consider `Cc1nn(-c2cc(NS(C)(=O)=O)c(Cl)cc2Cl)c(=O)n1C(F)F`, for which the result in assay [1], in assay [2], in [3], in assay [10], in assay [4] and in assay [5] was inactive. Further, the call in assay [6], in assay [7] and in [8] was inactive.

`CN(C)C(=O)Nc1cccc(C(F)(F)F)c1`: the result in assay [9], in [2], in assay [4], in [5], in assay [6] and in [7] was inactive.

For the compound `CNC(=O)ON=C(C)SC`, the call in [1], in assay [3], in [10], in [4], in assay [5] and in assay [6] was inactive. In addition, the compound was called inactive in [7].

For `CC1=NNC(=O)N(/N=C/c2cccnc2)C1`, the outcome in assay [9], in assay [2], in assay [10], in assay [4], in assay [5] and in [6] was inactive. Moreover, the compound was called inactive in [7].

On to `CCC(=NOC/C=C/Cl)C1=C(O)CC(C2CCOCC2)CC1=O` (configuration not stated), for which the outcome in assay [1], in assay [9], in [4], in assay [5], in [6] and in assay [7] was inactive.

Consider `C[N+]1(C)CCCCC1`, for which the compound was classed as inactive in [1], in assay [9], in assay [3], in assay [4], in assay [5] and in assay [6]. In addition, the compound was classed as inactive in assay [7] and in assay [8].

In the case of `CCOC(=O)CC(SP(=O)(OC)OC)C(=O)OCC` (configuration not stated), the result in [1], in assay [2], in assay [3], in [4], in [5] and in assay [6] was inactive. Moreover, the outcome in [7] and in assay [8] was inactive.

For `CCCCN(CC)c1c([N+](=O)[O-])cc(C(F)(F)F)cc1[N+](=O)[O-]`, the compound was called inactive in assay [1], in assay [3], in assay [4], in assay [5], in [6] and in assay [7].

For the compound `CCOP(=S)(OCC)Oc1cc(C)nc(C(C)C)n1`, the compound was called inactive in [1], in assay [2], in assay [3], in assay [4], in assay [5] and in assay [6]. In assay [7], the compound was called inactive.

On to `CCCCSP(=O)(SCCCC)SCCCC`, for which the call in assay [1], in assay [9], in assay [2], in assay [3], in assay [10] and in assay [4] was inactive. For the same compound, the call in assay [5], in [6] and in assay [7] was inactive.
